Results published in PubChem BioAssay (NCATS).
Several values for one entry are separate records, joined by “and”; a condition that tells them apart may be missing. Equal values may be shown once. Inconclusive results are not listed. Activity calls are given as the source filed them. Unless noted, calls follow the shape of the dose curve; as a rule, active = well fitted curve in the direction sought with a large enough effect; inconclusive = small, poorly fitted or top-dose-only effect, or another doubt; inactive = no such curve, though single readings can be large; an effect the other way counts as inactive or inconclusive.

Tests used:
[1] = target: Guanine nucleotide-binding protein G(i) subunit alpha-1 (Homo sapiens) (UniProt P63096); assay: qHTS Assay for Inhibitors of RGS12 GoLoco Motif Activity (Green Fluorophore) (AID 879);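 also: 0% = labeled peptide with Gαi1 and full inhibition = labeled peptide alone without protein; negative values mean loss of peptide binding seen as reduced polarization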
How it was run: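 A drop in FITC polarization marked displacement of the FITC-tagged RGS12 GoLoco peptide (10 nM) from Gαi1 (50 nM). Compounds were incubated 10 min at room temperature in Tris pH 7.5 buffer containing 150 mM NaCl, 0.1 mM GDP and 0.05% NP40; unlabeled peptide titration served as control.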

[2] = target: Cytochrome P450 3A4 (Homo sapiens) (UniProt P08684); assay: qHTS Assay for Inhibitors and Substrates of Cytochrome P450 3A4 (AID 884); also: % is scaled to controls: 0 for no effect and ±100 for the full control effect; nearly all actives have a fitted effect of over 50% in size
How it was run: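 Luminescent readout of luciferin produced by CYP3A4 (20 nM) dealkylation of Luciferin-PPXE, 25 uM (its KM). NADPH-driven reaction ran 60 min at RT after 10 min compound preincubation; data scaled to 57 uM ketoconazole as 100% inhibition.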

[3] = qHTS Assay for Identification of Small Molecule Antagonists for NFkB Signaling Pathway (AID 895; active = well fitted inhibition curve with a large enough effect in the signal ratio, with a control signal flat, not every such curve was filed as active; the % refers to the signal ratio; also: potency is read from the fitted curve at half-maximal effect)
How it was run: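 NFkB-bla ME-180 cervical carcinoma cells with beta-lactamase reporter under NFkB response element; compounds added, then TNF alpha at 10 pM final (EC50), 5 h at 37 C. LiveBLAzer substrate 2 h, room temperature; emission 460/530 nm at 405 nm excitation.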

[4] = Confirmation and Secondary Assay for Modulators of Hemoglobin Beta Chain Splicing at IVS2 654 locus (AID 910);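 also: per-well total GFP intensity by laser scanning cytometry after 2-day treatment; % of control where 0% means no effect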
How it was run: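 HeLa cells stably carrying EGFP interrupted by mutant beta-globin IVS2-654 intron (CMV-driven) were treated with compound for 2 days at 37C; corrected splicing was scored as total peak GFP intensity per well (488 nm excitation, 500-520 nm emission).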

[5] = qHTS Assay for Identification of Small Molecule Agonists for Thrombopoietin (TPO) Signaling Pathway (AID 917); also: % is scaled to controls: 0 for no effect and ±100 for the full control effect
How it was run: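 First, Ba/F3 cells with human TPO receptor were held overnight without IL-3. Next, compounds and TPO (26 pM final) were added. After 24 hrs at 37 C, luciferase detection reagent was added and luminescence measured following 10 min at room temperature.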

[6] = Cellular Toxicity (caspase-3) Jurkat (AID 655); details: Jurkat caspase-3 activation, luminescence, DMSO = 0%, tamoxifen = 100%; at 92.2 µM (top of the series);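 also: cells exposed to compound for 16 h at 37 °C before reading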
How it was run: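 Jurkat cells (5000/well) in complete medium were treated with compounds for 16 hr at 37 °C, then Caspase-Glo 3/7 luminescence was read after 20 min at room temperature. Data normalized to DMSO (basal) and 100 uM tamoxifen (100%); AC50 from Hill fit.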

[7] = Cellular Toxicity (caspase-3) HUV-EC-C (AID 656); also: potency is read from the fitted curve at half-maximal effect
How it was run: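 HUV-EC-C endothelial cells, 1000/well, were pre-incubated 5 hr at 37°C, then exposed to compounds for 16 hr at 37°C. Caspase-Glo 3/7 luminescence was read after 20 min at room temperature. AC50 came from Hill fits, normalized to DMSO and 100 uM tamoxifen.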

[8] = Cellular Toxicity (caspase-3) SHSY5Y (AID 657)
How it was run: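 SH-SY5Y human neuroblastoma cells (1500/well) were treated with compounds for 16 h at 37 °C, then Caspase-Glo 3/7 luminescence was read after 1 h at room temperature. Data normalized to DMSO and 10 uM staurosporine; AC50 from Hill fits.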

[9] = Cellular Toxicity (caspase-3) BJ (AID 658);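 also: 0% = DMSO basal and 100% = 10 µM staurosporine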
How it was run: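 Plated BJ cells (1000/well) rested 5 hr, received compound for 16 hr at 37 °C, then Caspase-Glo 3/7 reagent for 1 hr at room temperature before luminescence reading.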

[10] = Cellular Toxicity (caspase-3) MRC-5 (AID 659); details: Potency: caspase-3 activation; also: potency is read from the fitted curve at half-maximal effect;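 as to caspase-3 activation: 0% = DMSO basal and 100% = 10 µM staurosporine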
How it was run: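 Apoptosis readout in MRC-5 cells: luciferase light generated after caspase 3/7 cleaves a peptide-aminoluciferin substrate, measured post 16 hr compound incubation at 37 °C.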

[11] = Cellular Toxicity (caspase-3) SK-N-SH (AID 661); also: potency is read from the fitted curve at half-maximal effect;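 as to caspase-3 activation: 0% = DMSO basal and 100% = 10 µM staurosporine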
How it was run: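 Luminescent Caspase-Glo 3/7 read-out after 16 hr compound exposure of SK-N-SH neuroblastoma cells at 37 °C. Signal increase normalized to DMSO (basal) and 10 uM staurosporine (100%); AC50 from Hill equation fits of qHTS concentration-response data.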

[12] = Cellular Toxicity (caspase-3) Hek293 (AID 664); details: HEK293 caspase-3 activation; caspase-3 activation: at 92.2 µM (top of the series), DMSO = 0%, 100 µM tamoxifen = 100%;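 also: cells exposed to compound for 16 h at 37 °C before readout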; also: potency is read from the fitted curve at half-maximal effect
How it was run: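 Luminescent Caspase-Glo 3/7 readout (aminoluciferin release) in HEK293 cells after 16 h compound treatment, 37 °C. Normalization: DMSO = basal, 100 uM tamoxifen = 100% stimulation. Concentration-response fitted with standard Hill equation for AC50.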

[13] = Cellular Toxicity (caspase-3) N2a (AID 665); details: Potency: caspase-3 activation;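 also: compound exposure lasted 16 h at 37 °C before readout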; also: potency is read from the fitted curve at half-maximal effect
How it was run: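 Luminescent Caspase-Glo 3/7 readout in N2a mouse neuroblastoma cells after 16 h compound exposure at 37 °C. Signal scaled to DMSO (basal) and 10 uM staurosporine (100%). Concentration-response fitted with Hill equation for AC50.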

[14] = Cellular Toxicity (caspase-3) NIH 3T3 (AID 666);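 also: 0% = DMSO basal and 100% = 100 µM tamoxifen stimulation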
How it was run: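 NIH 3T3, 1000 cells/well, 5 hr settle then 16 hr compound at 37°C; Caspase-Glo 3/7, 20 min RT, luminescence. DMSO = basal, 100 uM tamoxifen = 100%. Hill-equation AC50, qHTS.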

[15] = Cellular Toxicity (caspase-3) Renal Proximal Tubule (AID 667); details: Potency: caspase-3 activation;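 also: cells exposed to compound for 16 hours at 37 °C before detection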; also: potency is read from the fitted curve at half-maximal effect;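 as to caspase-3 activation: 0% = DMSO basal and 100% = 10 µM staurosporine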
How it was run: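 Primary rat proximal tubule cells, 1000/well, 5 h plating at 37 °C, then compound 16 h at 37 °C. Caspase-Glo 3/7 reagent, 1 h RT, luminescence. Normalized to DMSO (basal) and 10 uM staurosporine (100%); Hill-fit AC50.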

[16] = target: Cytochrome P450 2C9 (Homo sapiens) (UniProt P11712); assay: qHTS Assay for Inhibitors and Substrates of Cytochrome P450 2C9 (AID 883); also: nearly all actives have a fitted effect of over 60% in size; also: potency is read from the fitted curve at half-maximal effect
How it was run: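 A luminogenic readout tracked human CYP2C9 (10nM) converting deoxyluciferin (100uM, at KM) in 25mM KPO4 during 60 min at 37C with regenerated NADPH. Values normalized to 57uM sulphaphenazole as complete inhibition.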

[17] = target: Cytochrome P450 2D6 (Homo sapiens) (UniProt P10635); assay: qHTS Assay for Inhibitors and Substrates of Cytochrome P450 2D6 (AID 891);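 also: luciferin methyl ether substrate demethylated by CYP2D6 with NADPH regeneration; % is scaled to controls: 0 for no effect and ±100 for the full control effect; nearly all actives have a fitted effect of over 60% in size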
How it was run: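 Luminescent read-out of luciferin formed by 5 nM human CYP2D6 demethylating 30 uM Luciferin-ME EGE (Km level) over 60 min at room temperature after NADPH regeneration addition. Data normalized to full inhibition by 1.43 uM quinidine.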

[18] = target: Cytochrome P450 2C19 (Homo sapiens) (UniProt P33261); assay: qHTS Assay for Inhibitors and Substrates of Cytochrome P450 2C19 (AID 899); also: nearly all actives have a fitted effect of over 60% in size; also: potency is read from the fitted curve at half-maximal effect
How it was run: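 NADPH-dependent conversion of Luciferin-H EGE (10uM, at KM) by 5nM enzyme in 50mM KPO4, 60 min at 37C following 10 min compound preincubation. Stopped with luciferin detection buffer; luminescence read after 20 min.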

[19] = qHTS Assay for Identification of Small Molecule Agonists for Hypoxia Response Element Signaling Pathway (AID 914; active = well fitted activation curve with a large enough effect in the signal ratio, with a control signal flat, not every such curve was filed as active; the % refers to the signal ratio; also: % of control where 0% means no effect); details: ME-180 (cervical carcinoma) HRE-bla reporter, beta-lactamase ratio, CoCl2, 17 h; stronger effect = higher value
How it was run: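 Positive modulation of EC50 CoCl2-induced hypoxia response element signaling is measured in ME-180 cells with a beta-lactamase reporter. Compounds are titrated, incubation runs 17 hours, and %Activity derives from the blue/green ratio.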

[20] = target: Cytochrome P450 3A4 (Homo sapiens) (UniProt P08684); assay: qHTS Assay for Activators of Cytochrome P450 3A4 (AID 885); also: nearly all actives have a fitted effect of over 65% in size
How it was run: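 CYP3A4 activity: Luciferin-PPXE O-dealkylation, 25uM substrate, 200mM KPO4, RT throughout. Read-out is luciferase luminescence; higher values reflect activation.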

Guanine nucleotide-binding protein G(i) subunit alpha-1 (Homo sapiens), sequence (P63096 whole entry, looked up): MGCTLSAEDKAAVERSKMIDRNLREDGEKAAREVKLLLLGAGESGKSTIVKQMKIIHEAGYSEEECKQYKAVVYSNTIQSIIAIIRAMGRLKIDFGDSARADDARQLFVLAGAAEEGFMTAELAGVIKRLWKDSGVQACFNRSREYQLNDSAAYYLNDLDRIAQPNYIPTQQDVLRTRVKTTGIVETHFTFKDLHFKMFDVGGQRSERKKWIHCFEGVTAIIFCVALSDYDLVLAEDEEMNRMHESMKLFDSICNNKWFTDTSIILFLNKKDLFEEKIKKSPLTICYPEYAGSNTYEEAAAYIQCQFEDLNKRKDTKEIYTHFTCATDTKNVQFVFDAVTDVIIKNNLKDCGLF
Cytochrome P450 2D6 (Homo sapiens), sequence (P10635 whole entry, looked up): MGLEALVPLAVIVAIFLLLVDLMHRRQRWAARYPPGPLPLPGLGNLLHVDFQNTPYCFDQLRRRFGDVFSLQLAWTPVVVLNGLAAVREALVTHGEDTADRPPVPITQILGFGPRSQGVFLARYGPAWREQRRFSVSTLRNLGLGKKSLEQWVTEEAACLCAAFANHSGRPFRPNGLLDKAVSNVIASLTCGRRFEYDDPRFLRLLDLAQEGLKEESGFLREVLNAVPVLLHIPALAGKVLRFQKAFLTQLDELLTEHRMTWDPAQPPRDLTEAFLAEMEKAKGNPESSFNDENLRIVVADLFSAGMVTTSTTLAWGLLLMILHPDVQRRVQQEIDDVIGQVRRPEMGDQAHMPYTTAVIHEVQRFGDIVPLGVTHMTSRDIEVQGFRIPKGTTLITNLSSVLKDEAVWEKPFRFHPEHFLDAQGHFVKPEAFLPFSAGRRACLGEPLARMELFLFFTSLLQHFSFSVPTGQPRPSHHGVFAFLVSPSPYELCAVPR
Cytochrome P450 2C19 (Homo sapiens), sequence (P33261 whole entry, looked up): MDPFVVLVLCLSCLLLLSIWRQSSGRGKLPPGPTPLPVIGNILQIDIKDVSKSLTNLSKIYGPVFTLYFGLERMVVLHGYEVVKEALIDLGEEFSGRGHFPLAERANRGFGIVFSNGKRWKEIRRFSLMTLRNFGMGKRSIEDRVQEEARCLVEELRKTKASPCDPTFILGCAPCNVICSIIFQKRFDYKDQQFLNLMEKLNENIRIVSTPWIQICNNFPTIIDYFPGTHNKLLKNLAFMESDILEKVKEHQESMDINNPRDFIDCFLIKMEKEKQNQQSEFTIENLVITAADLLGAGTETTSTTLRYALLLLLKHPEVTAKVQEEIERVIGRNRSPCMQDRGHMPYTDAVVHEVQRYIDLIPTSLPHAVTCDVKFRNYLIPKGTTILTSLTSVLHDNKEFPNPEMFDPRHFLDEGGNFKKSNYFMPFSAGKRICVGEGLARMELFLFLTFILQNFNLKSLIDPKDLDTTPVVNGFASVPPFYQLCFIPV
Cytochrome P450 2C9 (Homo sapiens), sequence (P11712 whole entry, looked up): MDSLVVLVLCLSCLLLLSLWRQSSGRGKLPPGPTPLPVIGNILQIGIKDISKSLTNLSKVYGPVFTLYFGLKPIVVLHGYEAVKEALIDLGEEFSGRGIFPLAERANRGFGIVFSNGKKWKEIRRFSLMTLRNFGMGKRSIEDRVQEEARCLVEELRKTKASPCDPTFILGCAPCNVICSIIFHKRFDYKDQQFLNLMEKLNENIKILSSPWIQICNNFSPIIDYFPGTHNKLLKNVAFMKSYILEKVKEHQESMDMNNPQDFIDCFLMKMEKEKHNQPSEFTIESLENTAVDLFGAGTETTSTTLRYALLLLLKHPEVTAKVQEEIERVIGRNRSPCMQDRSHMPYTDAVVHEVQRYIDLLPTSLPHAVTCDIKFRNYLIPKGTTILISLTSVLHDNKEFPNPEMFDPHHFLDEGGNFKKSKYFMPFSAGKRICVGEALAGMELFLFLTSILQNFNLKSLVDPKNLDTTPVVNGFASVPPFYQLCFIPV
Cytochrome P450 3A4 (Homo sapiens), sequence (P08684 whole entry, looked up): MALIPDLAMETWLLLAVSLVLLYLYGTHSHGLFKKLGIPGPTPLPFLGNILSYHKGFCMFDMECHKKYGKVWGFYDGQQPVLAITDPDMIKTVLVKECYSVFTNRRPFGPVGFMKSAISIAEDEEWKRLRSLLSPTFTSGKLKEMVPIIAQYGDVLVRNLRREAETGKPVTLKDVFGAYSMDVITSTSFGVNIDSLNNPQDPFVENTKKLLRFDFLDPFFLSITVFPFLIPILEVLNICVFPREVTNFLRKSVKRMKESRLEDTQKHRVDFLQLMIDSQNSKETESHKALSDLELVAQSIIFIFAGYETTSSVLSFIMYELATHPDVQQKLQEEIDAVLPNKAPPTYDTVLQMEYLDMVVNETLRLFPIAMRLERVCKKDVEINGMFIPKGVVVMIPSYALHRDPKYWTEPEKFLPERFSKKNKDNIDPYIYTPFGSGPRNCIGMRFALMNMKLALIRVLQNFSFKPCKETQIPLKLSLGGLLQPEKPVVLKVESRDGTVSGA

CCN(CC)CCOC(=O)c1ccc(N)cc1
inactive: outcome [1] | Potency [2] | Potency [3] | outcome [4] | Potency [5]

CN(C)CCC(c1ccccc1)c1ccccn1 (configuration not stated)
inactive: caspase-3 activation [6] 1.03% | Potency [7] | outcome [8] | outcome [9] | Potency [10] | Potency [11] | Potency [12] | Potency [13] | outcome [14] | Potency [15] | Potency [2] | outcome [4]

CC(=O)c1ccc(S(=O)(=O)NC(=O)NC2CCCCC2)cc1
inactive: caspase-3 activation [6] 0.00348% | Potency [7] | outcome [8] | outcome [9] | Potency [10] | Potency [11] | Potency [12] | Potency [13] | outcome [14] | Potency [15] | outcome [1] | Potency [16] | Potency [2] | Potency [17] | Potency [3] | Potency [18] | Potency [5]

CC(=O)N[C@@H](CS)C(=O)O
inactive: outcome [1] | Potency [2]

CCCCC1C(=O)N(c2ccccc2)N(c2ccccc2)C1=O
inactive: caspase-3 activation [6] 0.354% | Potency [7] | outcome [8] | outcome [9] | Potency [10] | Potency [11] | Potency [12] | Potency [13] | outcome [14] | Potency [15] | outcome [1] | Potency [17] | Potency [18] | outcome [4] | activation [19] -18.4% and -5.39% | Potency [5]

CC(=O)O[C@]1(C(C)=O)CC[C@H]2[C@@H]3C=C(Cl)C4=CC(=O)[C@@H]5C[C@@H]5[C@]4(C)[C@H]3CC[C@@]21C
inactive: caspase-3 activation [6] 11.6% | Potency [7] | outcome [8] | outcome [9] | Potency [10] | Potency [11] | Potency [12] | Potency [13] | outcome [14] | Potency [15] | Potency [2]

O=C1NC(=O)C(c2ccccc2)(c2ccccc2)N1
inactive: caspase-3 activation [6] 1.33% | Potency [7] | outcome [8] | outcome [9] | Potency [10] | Potency [11] | Potency [12] | Potency [13] | outcome [14] | Potency [15] | outcome [1] | Potency [2] | outcome [4] | Potency [5]

O=c1cc(-c2ccc(O)cc2)oc2cc(O)cc(O)c12
active: Potency [18] 7.94 µM
inactive: caspase-3 activation [6] 8.24% | Potency [7] | outcome [8] | outcome [9] | Potency [10] | Potency [11] | Potency [12] | Potency [13] | outcome [14] | Potency [15] | Potency [16] | outcome [20] | outcome [4]

CC(=O)CCCCn1c(=O)c2c(ncn2C)n(C)c1=O
inactive: outcome [1] | Potency [16] | Potency [2] | Potency [17] | Potency [18] | outcome [4] | Potency [5]

O=C(O)Cc1cccc2ccccc12
inactive: caspase-3 activation [6] 1.08% | Potency [7] | outcome [8] | outcome [9] | Potency [10] | Potency [11] | Potency [12] | Potency [13] | outcome [14] | Potency [15] | Potency [2]

CC(C)OC(=O)C(C)(C)Oc1ccc(C(=O)c2ccc(Cl)cc2)cc1
inactive: outcome [1] | Potency [2] | Potency [17] | outcome [4] | Potency [5]
active: Potency [16] 5.01 µM

CC1=C(/C=C/C(C)=C/C=C/C(C)=C/C(=O)Nc2ccc(O)cc2)C(C)(C)CCC1
inactive: outcome [14] | outcome [1]
active: caspase-3 activation [6] -0.319% | Potency [7] 31.6 µM | Potency [10] 31.6 µM | Potency [11] 31.6 µM | Potency [12] 31.6 µM | Potency [13] 31.6 µM | Potency [15] 31.6 µM | Potency [3] 6.31 µM

CCn1cc(C(=O)O)c(=O)c2ccc(C)nc21
inactive: caspase-3 activation [6] 0.304% | Potency [7] | outcome [8] | outcome [9] | Potency [10] | Potency [11] | Potency [12] | Potency [13] | outcome [14] | Potency [15] | outcome [4]

CC/C(=C(\c1ccccc1)c1ccc(OCCN(C)C)cc1)c1ccccc1
inactive: outcome [14] | outcome [1] | outcome [4]
active: Potency [7] 63.1 µM | caspase-3 activation [12] 147%

COc1ccccc1N1CCN(CCCNc2cc(=O)n(C)c(=O)n2C)CC1
active: Potency [18] 7.94 µM
inactive: outcome [1] | Potency [2] | outcome [4] | Potency [5]

O=c1[nH]cnc2c1ncn2[C@H]1CC[C@@H](CO)O1
inactive: caspase-3 activation [6] 3.7% | Potency [7] | outcome [8] | outcome [9] | Potency [10] | Potency [11] | Potency [12] | Potency [13] | outcome [14] | Potency [15] | Potency [2]
